# Experimental data as given in PubChem BioAssay (NCATS).
# Inconclusive results are not listed. Where a call stands in place of a potency, no number is given. A number with no mark means an inactive call. Active and inactive are the calls of the source. Unless noted, calls come from the whole dose curve; as a rule, active = well fitted curve in the direction sought with a large enough effect; inconclusive = small, poorly fitted or top-dose-only effect, or another doubt; inactive = no such curve, though single readings can be large; an effect the other way counts as inactive or inconclusive.
# Experiments:
# [1] = target: Cytochrome P450 2C9 (Homo sapiens) (UniProt P11712); experiment: Cytochrome P450 family 2 subfamily C member 9 (CYP2C9) small molecule antagonists: luciferase biochemical (cell-free) qHTS assay (AID 1645842; active = well fitted curve in the direction sought with a large enough effect in the repeat runs; an effect the other way counts as inactive or inconclusive; note: nearly all actives have a fitted effect of over 55% in size; note: potency is the fitted concentration of half-maximal effect; for activity change, negative = inhibition: series mostly up to about 57 µM)
# In short: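 Luminescence, after 20 min with luciferin detection reagent, reflected CYP2C9 turnover during a 1 h NADPH-driven reaction at 37C. Enzyme-substrate mix contained 0.4% bovine serum albumin and was preincubated with compound 10 min at room temperature.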
# [2] = target: Papain (Carica papaya) (UniProt P00784); experiment: Primary qHTS assay for inhibitors of the protease papain (AID 1645873);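 note: papain turnover of Z-FR-AMC read as the AMC fluorescence gain over 10 min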; note: potency is the fitted concentration of half-maximal effect; for activity change, negative = inhibition: series mostly up to about 50 µM
# [3] = Primary qHTS for inhibitors of nuclear receptor binding SET domain protein 2 (NSD2) in an isogenic RCH-ACV NSD2 p.E1099K mutant (9B) (AID 1645876); note: nearly all actives have a fitted effect of over 70% in size; note: potency is the fitted concentration of half-maximal effect
# [4] = Primary qHTS for inhibitors of nuclear receptor binding SET domain protein 2 (NSD2) in an RCH-ACV wild type WT cells (2C) (AID 1645877); note: nearly all actives have a fitted effect of over 70% in size; note: potency is the fitted concentration of half-maximal effect
# [5] = target: Cytochrome P450 3A4 (Homo sapiens) (UniProt P08684); experiment: Cytochrome P450 family 3 subfamily A member 4 (CYP3A4) small molecule antagonists: luciferase qHTS assay (AID 1645841; active = well fitted curve in the direction sought with a large enough effect in the repeat runs; an effect the other way counts as inactive or inconclusive; note: nearly all actives have a fitted effect of over 45% in size)
# In short: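 Luminescent CYP3A4 activity readout: compounds plus enzyme-substrate mix 10 min at room temperature, reaction started with NADPH regenerating system for 1 h, stopped with detection reagent, read after 20 min. Ketoconazole served as control.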
# [6] = target: N-terminal Xaa-Pro-Lys N-methyltransferase 1 (Homo sapiens) (UniProt Q9BV86); experiment: Confirmatory qHTS for Inhibitors of N-terminal methyltransferase 1 (NTMT1): MTaseGlo Assay (AID 1645874); conditions: NTMT1 enzyme, MTase-Glo SAH luminescence; note: potency is the fitted concentration of half-maximal effect; nearly all actives have a fitted effect of over 65% in size
# Excerpt: Assay Submitter (PI): Rong Huang Ph.D.
# Purdue University, West Lafayette, IN 47907
# The N-terminal methytransferase 1 is the first methyltransferase that methylates protein alpha-N-amines and plays an important role in regulating cell mitosis, chromatin interactions and DNA repair. It is observed to be over-expressed in various cancer patient tissues like malignant melanoma and colorectal cancer tissues. Knockdown of NTMT1 in cancer cells causes cell mitotic defects and enhances sensitivity to DNA damaging chemotherapeutics. […] These critical cellular processes in which NTMT1 is implicated, coupled with emerging links to cellular dysfunction, strengthen the inference that NTMT1 is a compelling novel anticancer target. Progress have been made in understanding the molecular properties of NTMT1 and the biological consequences of protein alpha-N-terminal methylation, but there are no specific small molecule probes available for NTMT1 to fully characterize its MTase activity. To address this unmet need, a panel of assay is created and established to enable quantitative high-throughput screening (qHTS) for novel, potent, and selective small molecule NTMT1 inhibitors. Two orthogonal qHTS that use different reagents (ThioGlo vs. MTaseGlo) are developed for primary robotic screening against the NCATS chemical library of more than 400,000 small molecules. Identified inhibitors are reacquired, validated, and further characterized.
# MTaseGlo Assay is a luminescence screen that measure the activity of methyltransferases based on the reaction product S-adenosyl homocysteine (SAH). The substrate SAM is converted to SAH upon enzyme activation. MTase-Glo reagent and detection solution convert SAH to ATP and measure the light from the luciferase reaction.
# Materials: NTMT1 enzyme, substrate SPKRIA, control peptide RCC1-6 is provided by the Huang laboratory.
# SEQUENCE No. (e.g., 1, 2, 3, etc.); […] (e.g., Cells, Incubation, Reagent, etc.); VALUE; DESCRIPTION
# 1; Enzyme; 3 uL; Dispense enzyme mixture (final concentrations of 125 nM NTMT1 and 100 uM SAM) into Greiner 1536-well white / solid bottom assay plate (Greiner Bio One, Monroe, NC).
# 2; Compounds; 23 nL; Compounds and controls were transferred via a Kalypsys Pin Tool (Wako USA) equipped with a 1536-slotted pin array (Wako Automation, Richmond, VA)
# 3; Incubation; 15 min; Incubate at room temperature
# 4; Substrate; 1 uL; Dispense 1 uL of substrate at final concentration of 1 uM. Buffer solution was dispensed in control wells. The assay plate was covered with metal lids. […]
# 8; Reagent; 5 uL; Dispense 5 uL of 1x MTase-Glo Detection Solution (R) to allow for ADP to be converted to ATP which was then detected with a luciferase reaction. […]
# 11; Detection; Luminescence; Plates were read on ViewLux detector (PerkinElmer). […]
# [7] = target: Rap guanine nucleotide exchange factor 3 (Homo sapiens) (UniProt O95398); experiment: Confirmatory qHTS for antagonist of cAMP-regulated guanine nucleotide exchange factor 3 (EPAC1) (AID 1645880); note: nearly all actives have a fitted effect of over 55% in size
# In short: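 Nucleotide exchange uses 100 nM EPAC1, 250 nM RAP1B-BODIPY-GDP and 50 uM GDP, with compounds in a concentration-titration series. After 5 min at room temperature, fluorescence (480 nm ex/540 nm em) is read every 5 min for 30 min. Data are normalized to control ATA and DMSO.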
# [8] = target: Rap guanine nucleotide exchange factor 3 (Homo sapiens) (UniProt O95398); experiment: Confirmatory qHTS for agonist of cAMP-regulated guanine nucleotide exchange factor 3 (EPAC1) (AID 1645881);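 note: EPAC1 catalysed release of BODIPY-GDP from Rap1B seen as fluorescence loss; nearly all actives have a fitted effect of over 75% in size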
# [9] = target: Rap guanine nucleotide exchange factor 4 (Homo sapiens) (UniProt Q8WZA2); experiment: Confirmatory qHTS for antagonist of cAMP-regulated guanine nucleotide exchange factor 4 (EPAC2) (AID 1645885); note: nearly all actives have a fitted effect of over 25% in size
# Sequence of Rap guanine nucleotide exchange factor 4 (Homo sapiens) (Q8WZA2 whole entry, looked up): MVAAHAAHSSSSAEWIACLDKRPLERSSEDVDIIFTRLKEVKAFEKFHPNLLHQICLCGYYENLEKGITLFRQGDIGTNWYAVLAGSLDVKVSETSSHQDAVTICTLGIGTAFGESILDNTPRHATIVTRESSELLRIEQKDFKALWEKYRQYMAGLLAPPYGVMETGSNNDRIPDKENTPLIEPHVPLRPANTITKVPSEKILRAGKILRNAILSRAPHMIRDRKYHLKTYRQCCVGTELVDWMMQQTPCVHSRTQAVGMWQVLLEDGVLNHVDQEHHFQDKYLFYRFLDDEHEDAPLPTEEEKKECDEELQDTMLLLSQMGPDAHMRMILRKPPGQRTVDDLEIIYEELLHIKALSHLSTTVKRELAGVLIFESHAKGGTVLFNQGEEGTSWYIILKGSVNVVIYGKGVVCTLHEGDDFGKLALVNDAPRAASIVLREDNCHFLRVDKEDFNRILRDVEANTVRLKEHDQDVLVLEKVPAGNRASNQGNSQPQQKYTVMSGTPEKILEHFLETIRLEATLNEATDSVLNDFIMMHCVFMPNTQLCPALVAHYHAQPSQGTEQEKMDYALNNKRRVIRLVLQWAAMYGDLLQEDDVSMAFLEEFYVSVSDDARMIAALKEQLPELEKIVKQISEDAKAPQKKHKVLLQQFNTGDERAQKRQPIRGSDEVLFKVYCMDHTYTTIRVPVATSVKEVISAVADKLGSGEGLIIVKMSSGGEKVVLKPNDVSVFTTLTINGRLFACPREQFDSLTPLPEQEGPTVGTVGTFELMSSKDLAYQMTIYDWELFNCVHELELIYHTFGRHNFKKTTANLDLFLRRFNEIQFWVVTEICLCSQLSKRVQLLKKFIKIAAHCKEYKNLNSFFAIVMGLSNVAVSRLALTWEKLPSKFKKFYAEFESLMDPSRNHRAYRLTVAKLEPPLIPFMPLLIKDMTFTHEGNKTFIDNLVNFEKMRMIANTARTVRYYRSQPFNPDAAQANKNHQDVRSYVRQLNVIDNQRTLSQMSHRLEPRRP
# Sequence of Cytochrome P450 3A4 (Homo sapiens) (P08684 whole entry, looked up): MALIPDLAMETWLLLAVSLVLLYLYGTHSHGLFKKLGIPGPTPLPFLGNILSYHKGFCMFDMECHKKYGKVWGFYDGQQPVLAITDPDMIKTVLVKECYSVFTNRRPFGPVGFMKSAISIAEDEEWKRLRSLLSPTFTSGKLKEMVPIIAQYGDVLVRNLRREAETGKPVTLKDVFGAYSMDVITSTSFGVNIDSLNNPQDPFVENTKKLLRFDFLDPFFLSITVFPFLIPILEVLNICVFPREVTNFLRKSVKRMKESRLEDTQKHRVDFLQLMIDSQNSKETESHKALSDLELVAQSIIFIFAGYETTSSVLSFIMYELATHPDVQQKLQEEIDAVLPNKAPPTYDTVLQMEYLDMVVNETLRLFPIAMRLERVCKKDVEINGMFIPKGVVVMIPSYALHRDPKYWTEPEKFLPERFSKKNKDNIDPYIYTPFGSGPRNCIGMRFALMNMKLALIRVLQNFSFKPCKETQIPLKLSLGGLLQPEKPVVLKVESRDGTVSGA
# Sequence of Papain (Carica papaya) (P00784 whole entry, looked up, the tested form may be a part): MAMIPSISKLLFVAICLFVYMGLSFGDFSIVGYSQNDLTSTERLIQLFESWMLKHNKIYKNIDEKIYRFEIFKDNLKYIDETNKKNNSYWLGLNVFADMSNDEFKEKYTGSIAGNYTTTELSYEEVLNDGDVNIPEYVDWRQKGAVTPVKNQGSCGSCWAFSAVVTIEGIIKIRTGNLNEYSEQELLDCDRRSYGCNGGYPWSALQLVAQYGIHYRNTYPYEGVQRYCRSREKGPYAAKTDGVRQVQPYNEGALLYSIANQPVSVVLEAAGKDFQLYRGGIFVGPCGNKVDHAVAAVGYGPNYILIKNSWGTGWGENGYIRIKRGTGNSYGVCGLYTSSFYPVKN
# Sequence of Cytochrome P450 2C9 (Homo sapiens) (P11712 whole entry, looked up): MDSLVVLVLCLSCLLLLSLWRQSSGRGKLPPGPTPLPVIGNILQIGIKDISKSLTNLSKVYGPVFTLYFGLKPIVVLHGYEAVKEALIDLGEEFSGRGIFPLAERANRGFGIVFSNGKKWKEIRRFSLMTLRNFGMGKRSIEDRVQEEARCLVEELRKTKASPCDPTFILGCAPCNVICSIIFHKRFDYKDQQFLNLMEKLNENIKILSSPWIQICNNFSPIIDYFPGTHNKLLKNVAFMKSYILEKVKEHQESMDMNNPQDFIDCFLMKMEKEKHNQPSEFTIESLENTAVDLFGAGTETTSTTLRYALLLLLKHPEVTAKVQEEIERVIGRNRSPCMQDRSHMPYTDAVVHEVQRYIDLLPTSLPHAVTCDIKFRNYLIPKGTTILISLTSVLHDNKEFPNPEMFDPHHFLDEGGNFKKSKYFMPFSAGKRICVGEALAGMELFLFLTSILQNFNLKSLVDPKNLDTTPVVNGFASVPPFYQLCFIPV
# Sequence of Rap guanine nucleotide exchange factor 3 (Homo sapiens) (O95398 whole entry, looked up): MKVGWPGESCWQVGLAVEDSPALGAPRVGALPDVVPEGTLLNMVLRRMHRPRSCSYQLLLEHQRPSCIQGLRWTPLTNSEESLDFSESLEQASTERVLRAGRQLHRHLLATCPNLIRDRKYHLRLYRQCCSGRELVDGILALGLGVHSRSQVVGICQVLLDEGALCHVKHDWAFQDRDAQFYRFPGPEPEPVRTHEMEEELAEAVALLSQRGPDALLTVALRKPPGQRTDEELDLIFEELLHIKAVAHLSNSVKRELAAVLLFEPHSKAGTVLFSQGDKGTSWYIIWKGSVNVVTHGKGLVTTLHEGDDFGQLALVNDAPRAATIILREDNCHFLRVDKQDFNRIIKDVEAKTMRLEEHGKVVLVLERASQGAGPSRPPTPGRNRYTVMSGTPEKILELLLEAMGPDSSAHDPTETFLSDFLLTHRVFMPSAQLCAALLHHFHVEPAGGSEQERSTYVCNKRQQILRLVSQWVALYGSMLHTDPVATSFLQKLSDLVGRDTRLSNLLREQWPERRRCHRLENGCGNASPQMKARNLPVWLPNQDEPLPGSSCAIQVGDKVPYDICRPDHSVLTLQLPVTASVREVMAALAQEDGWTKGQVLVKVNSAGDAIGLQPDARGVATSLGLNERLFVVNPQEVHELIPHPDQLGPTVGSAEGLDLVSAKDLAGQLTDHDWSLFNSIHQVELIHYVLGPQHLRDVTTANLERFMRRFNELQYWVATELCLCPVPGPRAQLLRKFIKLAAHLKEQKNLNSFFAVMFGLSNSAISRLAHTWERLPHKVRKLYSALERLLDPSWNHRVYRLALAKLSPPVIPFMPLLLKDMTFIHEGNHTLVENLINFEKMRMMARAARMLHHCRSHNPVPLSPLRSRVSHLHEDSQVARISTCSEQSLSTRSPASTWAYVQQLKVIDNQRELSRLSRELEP
# Sequence of N-terminal Xaa-Pro-Lys N-methyltransferase 1 (Homo sapiens) (Q9BV86 whole entry, looked up): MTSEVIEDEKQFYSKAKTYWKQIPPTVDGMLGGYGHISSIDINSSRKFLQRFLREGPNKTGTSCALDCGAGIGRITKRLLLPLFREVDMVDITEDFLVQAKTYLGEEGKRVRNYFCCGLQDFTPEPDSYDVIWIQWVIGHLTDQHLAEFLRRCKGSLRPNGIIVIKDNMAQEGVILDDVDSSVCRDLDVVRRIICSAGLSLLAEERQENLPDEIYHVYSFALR
smiles,measurement,setting,value
C#CCN(C)Cc1ccccc1,Potency,[1],inactive
same,Potency,[2],inactive
same,Potency,[3],inactive
same,Potency,[4],inactive
[Cl][In]([Cl])[Cl],outcome,[5],inactive
same,Potency,[1],inactive
same,Potency,[6],4.91 µM (active)
same,Potency,[3],24.3 µM (active)
Cc1cc2c(cc1S(N)(=O)=O)S(=O)(=O)CCC2,outcome,[5],inactive
same,Potency,[1],inactive
same,Potency,[3],inactive
same,Potency,[4],inactive
CC(CN(C)C)CN1c2ccccc2CCc2ccccc21 (configuration not stated),Potency,[1],inactive
same,Potency,[2],inactive
NC(CSCC(=O)O)C(=O)O (configuration not stated),Potency,[1],inactive
NC(N)=NCCC[C@H](N)C(=O)O,"activity change, negative = inhibition",[1],-6.78% [at 4.83 µM]
same,Potency,[2],inactive
same,outcome,[3],inactive [at 4.96 µM]
CC(CN1c2ccccc2Sc2ccccc21)N(C)C (configuration not stated),Potency,[1],inactive
same,Potency,[2],inactive
same,Potency,[3],16.8 µM (active)
Cc1cc(N)c2ccccc2[n+]1CCCCCCCCCC[n+]1c(C)cc(N)c2ccccc21,Potency,[1],inactive
same,Potency,[2],15.8 µM (active)
same,Potency,[3],2.9 µM (active)
same,Potency,[4],3.25 µM (active)
O=C1NC(=O)[C@@]2(CCOc3ccc(F)cc32)N1,Potency,[1],inactive
same,Potency,[2],inactive
same,Potency,[3],inactive
same,Potency,[4],inactive
CC(=O)c1ccc2c(c1)N(CCCN(C)C)c1ccccc1S2,Potency,[1],inactive
same,Potency,[2],inactive
Cc1cc(C(C#N)c2ccc(Cl)cc2)c(Cl)cc1NC(=O)c1cc(I)cc(I)c1O (configuration not stated),Potency,[1],21.9 µM (active)
CN(C)CCN(Cc1ccccc1)c1ccccn1,Potency,[1],inactive
CS(=O)(=O)c1ccc([C@@H](O)[C@@H](CF)NC(=O)C(Cl)Cl)cc1,Potency,[1],inactive
CN(C)CCCN1c2ccccc2CCc2ccccc21,Potency,[1],inactive
CNCC(O)c1ccc(O)c(O)c1 (configuration not stated),Potency,[1],inactive
same,Potency,[2],inactive
same,Potency,[3],inactive
CNCCCC1c2ccccc2C=Cc2ccccc21,Potency,[1],inactive
same,Potency,[2],inactive
CC(C(O)c1ccc(O)cc1)N1CCC(Cc2ccccc2)CC1 (configuration not stated),Potency,[1],inactive
same,Potency,[2],inactive
Cc1cc(CC(=O)O)n(C)c1C(=O)c1ccc(Cl)cc1,Potency,[1],inactive
CN1CCCCC1CCN1c2ccccc2Sc2ccc(S(C)=O)cc21 (configuration not stated),Potency,[1],inactive
O=C1NS(=O)(=O)c2ccccc21,Potency,[1],inactive
O=C(O)[C@@H]1CSCN1,outcome,[5],inactive
same,Potency,[1],inactive
same,Potency,[3],inactive
same,Potency,[4],inactive
CSc1ccc2c(c1)N(CCC1CCCCN1C)c1ccccc1S2 (configuration not stated),Potency,[1],inactive
same,Potency,[2],inactive
same,Potency,[3],5.96 µM (active)
same,Potency,[4],3.76 µM (active)
C=Cc1c(C)c2cc3[nH]c(cc4nc(cc5nc(cc1[nH]2)C(C)=C5CCC(=O)O)C(CCC(=O)O)=C4C)c(C)c3C=C,outcome,[5],inactive
same,Potency,[1],inactive
same,Potency,[2],inactive
same,Potency,[6],34.5 µM (active)
CN1CCC[C@@H]1Cc1c[nH]c2ccc(CCS(=O)(=O)c3ccccc3)cc12,Potency,[1],13.8 µM (active)
same,Potency,[2],inactive
same,Potency,[3],inactive
same,Potency,[4],inactive
C[C@@H]1CC[C@@]2(OC1)O[C@H]1C[C@H]3[C@@H]4CC[C@H]5C[C@@H](O)CC[C@]5(C)[C@H]4CC(=O)[C@]3(C)[C@H]1[C@@H]2C,"activity change, negative = inhibition",[5],37% [at 4.83 µM]
same,"activity change, negative = inhibition",[1],5.2% [at 4.83 µM]
same,"activity change, negative = viability loss",[3],-10.8% [at 4.96 µM]
same,outcome,[4],inactive [at 4.96 µM]
OCC(O)CN1CCN(c2ccccc2)CC1 (configuration not stated),outcome,[5],inactive
same,Potency,[1],inactive
same,Potency,[3],inactive
same,Potency,[4],inactive
C[C@H](N)[C@H](O)c1cccc(O)c1,outcome,[5],inactive
same,Potency,[3],inactive
same,Potency,[4],inactive
CN(C)CCC=C1c2ccccc2CCc2ccccc21,Potency,[1],inactive
same,Potency,[2],inactive
Cc1c(O)cccc1C(=O)N[C@@H](CSc1ccccc1)[C@H](O)CN1C[C@H]2CCCC[C@H]2C[C@H]1C(=O)NC(C)(C)C,Potency,[1],15.5 µM (active)
same,Potency,[2],inactive
same,Potency,[3],15 µM (active)
same,Potency,[4],16.8 µM (active)
CN(C)CC[C@@H](c1ccc(Cl)cc1)c1ccccn1,Potency,[1],inactive
same,Potency,[2],inactive
same,Potency,[3],inactive
same,Potency,[4],inactive
CN1CCN(C2Cc3ccccc3Sc3ccc(Cl)cc32)CC1 (configuration not stated),Potency,[1],8.49 µM (active)
same,Potency,[2],inactive
CC(C)(C)C(=O)C(Oc1ccc(Cl)cc1)n1ccnc1 (configuration not stated),Potency,[1],2.75 µM (active)
c1ccc2c(CC3=NCCN3)cccc2c1,outcome,[5],inactive
same,Potency,[1],inactive
same,Potency,[3],inactive
COc1ccc2c(c1)C(=O)N(CCc1ccc(S(=O)(=O)NC(=O)NC3CCCCC3)cc1)C(=O)C2(C)C,Potency,[1],13.8 µM (active)
CCN(CC)CCNC(=O)c1cc(Cl)c(N)cc1OC,outcome,[5],inactive
same,Potency,[1],inactive
same,Potency,[2],inactive
same,Potency,[3],inactive
same,Potency,[4],inactive
CC(=O)NC(Cc1ccccc1)C(=O)O (configuration not stated),outcome,[5],inactive
same,Potency,[1],inactive
same,Potency,[3],inactive
same,Potency,[4],inactive
O=c1[nH]c(=O)c2[nH]c(=O)[nH]c2[nH]1,"activity change, negative = inhibition",[1],8.18% [at 11.5 µM]
CCN(CC)CCSC(=O)C(c1ccccc1)c1ccccc1,Potency,[1],13.8 µM (active)
CN(N=O)C(=O)N[C@@H]1[C@@H](O)[C@H](O)[C@@H](CO)O[C@@H]1O,outcome,[5],inactive
same,Potency,[1],inactive
same,Potency,[3],inactive
same,Potency,[4],inactive
O=C1O[C@H]([C@@H](O)CO)C(O)=C1O,Potency,[1],inactive
same,Potency,[3],inactive
same,Potency,[4],inactive
O=C1O[C@H](CO)[C@@H](O)[C@H](O)[C@H]1O,Potency,[1],inactive
same,Potency,[3],inactive
same,Potency,[4],inactive
Cc1ncc(COP(=O)(O)O)c(C=O)c1O,Potency,[1],inactive
same,Potency,[3],inactive
same,Potency,[4],inactive
CCN(CC)CCCC(C)Nc1c2ccc(Cl)cc2nc2ccc(OC)cc12 (configuration not stated),Potency,[1],inactive
same,Potency,[2],17.8 µM (active)
same,Potency,[3],7.42 µM (active)
same,Potency,[4],5.25 µM (active)
same,Potency,[7],inactive
same,Potency,[8],inactive
same,Potency,[9],inactive
Nc1cc(=O)[nH]c(N)n1,Potency,[1],inactive
same,Potency,[2],inactive
same,Potency,[3],inactive
same,Potency,[4],inactive
COc1cc(C(=O)N2CCOCC2)cc(OC)c1OC,Potency,[1],inactive
same,Potency,[3],inactive
same,Potency,[4],inactive
